Consider 19 compounds from PubChem BioAssay.

SMILES strings stand for the structures. Where “and” joins values, the source holds several entries; their conditions need not be identical. Equal entries are not always repeated. Inconclusive results are not listed. Calls of active or inactive are those of the source. Unless noted, no stated cut-off is given here; in the data, active means inhibition above about 80%; inactive means the rest.

The target of assay [1] is ATP-dependent translocase ABCB1 (Homo sapiens) (UniProt P08183). Kind of assay: MDR1 (ABCB1) efflux transporter inhibition, cell-based (AID 377; in the data active means fluorescence slope change above about 50%). The conditions noted are these: MDR1-expressing cells, fluorescent substrate accumulation slope; stronger effect = higher value; concentration not given here.
Assay [2] can be described thus: HD-MB03 medulloblastoma cell growth inhibition, synergistic combos for chromothripsis tumors, BGB or cisplatin IC20 combos (AID 1671455; in the data active means inhibition above about 83%;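 further: 0% = vehicle DMSO and 100% = high DMSO as cytotoxic control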). The settings on record: HD-MB03 medulloblastoma cells, stronger effect = higher value.
A short description of assay [3]: UWB1.289 ovarian carcinoma cell growth inhibition, synergistic combos for chromothripsis tumors, BGB or cisplatin combos (AID 1671456).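 Further: cells exposed to compound for four days; 0% = vehicle DMSO and 100% = killing by high DMSO.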 The conditions noted are these: UWB1.289 ovarian carcinoma cells, stronger effect = higher value.
Assay [4] can be described thus: LFS_MB_2R medulloblastoma cell growth inhibition, synergistic combos for chromothripsis tumors, cisplatin combos (AID 1671457).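 Further: cells exposed to compound for four days before readout.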 The conditions noted are these: LFS_MB_2R medulloblastoma cells, stronger effect = higher value.
Assay [5] in a line: UWB1.289_BRCA1 ovarian cancer growth, cell-based, BGB or cisplatin combinations (AID 1671459). The conditions noted are these: UWB1.289 BRCA1 ovarian carcinoma, drug combinations, stronger effect = higher value.
Assay [6] in a line: human astrocyte viability loss, single and combined drugs, cytotoxicity control for chromothriptic childhood tumor combination screen, cell-based, BGB or cisplatin IC20 combos (AID 1671460).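 Further: cells exposed to compounds for 96 hours before viability readout; 0% = vehicle and 100% = killing control.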 The settings on record: Human astrocytes, drug combinations, stronger effect = higher value.
Assay [7] is described as follows: inhibitors of Cryptococcus chitosan production, flow cytometry, Cibacron Brilliant Red staining (AID 1347148; call rule not given here;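 further: compound exposure lasted three days at 37 degrees C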). The settings on record: Cryptococcus neoformans chitosan, stronger effect = lower value; at 10 µM unless noted. A general note: In flow cytometry, cells or beads pass a laser one at a time.
Assay [8] can be described thus: antimalarial activity against Dd2 strain (AID 2302;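 active means growth inhibition above 50% at the single 2 µM test dose, taken to imply half-maximal potency below 2 µM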;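 further: 0% = DMSO untreated growth and 100% = chloroquine plus artemisinin killed control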). The conditions noted are these: P. falciparum Dd2 in RBCs, LDH growth readout, 72 h; at 2 µM; stronger effect = higher value.
Assay [9] is described as follows: HepG2 cytotoxicity, primary screen, cytotoxicity control for P. falciparum antimalarial project, cell-based, ATP luminescence (AID 2303;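 active means inhibition above 50%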;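 further: 0% = DMSO wells and 100% = digitonin-killed cells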). The settings on record: HepG2 viability, 24-48 h, at 10 µM, stronger effect = higher value.
The target of assay [10] is L-lactate dehydrogenase (Plasmodium falciparum (isolate CDC / Honduras)) (UniProt Q27743). Kind of assay: PfLDH activity inhibition – cell lysate, 3D7 strain, counter-screen for P. falciparum growth inhibition project (AID 2304; call rule not given here;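 further: 0% = vehicle and 100% = reference inhibitor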). The conditions noted are these: P. falciparum 3D7 crude extract, LDH APAD/NBT absorbance; at 2 µM; stronger effect = higher value. (A counterscreen serves to expose hits that act by an unwanted route or on another target.)

Assay [11] in a line: inhibition of 3D7 malaria parasite growth – strain 3D7 (AID 2306; call rule not given here;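 further: 0% = DMSO wells and 100% = chloroquine plus artemisinin control wells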). The settings on record: P. falciparum 3D7 erythrocytic growth, LDH absorbance, 72 h; at 2 µM; stronger effect = higher value.
A short description of assay [12]: protection against mutant huntingtin cytotoxicity, PC12 cells, LDH release (AID 1610). The settings on record: PC12 mutant huntingtin toxicity, final LDH at 4 uM, stronger effect = lower value. For orientation: Release of lactate dehydrogenase indicates damage to the cell membrane.
Assay [13] is described as follows: inhibitors of polyQ aggregate elongation, biochemical, solid-phase synthetic aggregates, QA3 (AID 1585; call rule not given here). The conditions noted are these: biotin-polyQ incorporation; EC50: measured here: elongation inhibition potency; inhibition: at 100 µM, stronger effect = higher value.
The mark [14] stands for this setting: measured here: combo with BGB at IC20, at 0.5 µM.
The mark [15] stands for this setting: measured here: combo with cisplatin at IC20, at 0.5 µM.
Where [16] appears, read: measured here: inhibition with BGB combination, at 0.05 µM.
Setting [17] is: measured here: inhibition with cisplatin combination, at 0.05 µM.
Where [18] appears, read: measured here: combination with cisplatin, at 0.5 µM.
Where [19] appears, read: measured here: combination with cisplatin, at 5 µM.
Setting [20] is: BGB combination, concentration series, at 5 µM.
Setting [21] is: cisplatin combination, concentration series, at 5 µM.
Where [22] appears, read: measured here: combo with BGB IC20, at 0.5 µM.
Setting [23] is: measured here: combo with cisplatin IC20, at 0.5 µM.

Sequence of ATP-dependent translocase ABCB1 (Homo sapiens) (P08183 whole entry, looked up): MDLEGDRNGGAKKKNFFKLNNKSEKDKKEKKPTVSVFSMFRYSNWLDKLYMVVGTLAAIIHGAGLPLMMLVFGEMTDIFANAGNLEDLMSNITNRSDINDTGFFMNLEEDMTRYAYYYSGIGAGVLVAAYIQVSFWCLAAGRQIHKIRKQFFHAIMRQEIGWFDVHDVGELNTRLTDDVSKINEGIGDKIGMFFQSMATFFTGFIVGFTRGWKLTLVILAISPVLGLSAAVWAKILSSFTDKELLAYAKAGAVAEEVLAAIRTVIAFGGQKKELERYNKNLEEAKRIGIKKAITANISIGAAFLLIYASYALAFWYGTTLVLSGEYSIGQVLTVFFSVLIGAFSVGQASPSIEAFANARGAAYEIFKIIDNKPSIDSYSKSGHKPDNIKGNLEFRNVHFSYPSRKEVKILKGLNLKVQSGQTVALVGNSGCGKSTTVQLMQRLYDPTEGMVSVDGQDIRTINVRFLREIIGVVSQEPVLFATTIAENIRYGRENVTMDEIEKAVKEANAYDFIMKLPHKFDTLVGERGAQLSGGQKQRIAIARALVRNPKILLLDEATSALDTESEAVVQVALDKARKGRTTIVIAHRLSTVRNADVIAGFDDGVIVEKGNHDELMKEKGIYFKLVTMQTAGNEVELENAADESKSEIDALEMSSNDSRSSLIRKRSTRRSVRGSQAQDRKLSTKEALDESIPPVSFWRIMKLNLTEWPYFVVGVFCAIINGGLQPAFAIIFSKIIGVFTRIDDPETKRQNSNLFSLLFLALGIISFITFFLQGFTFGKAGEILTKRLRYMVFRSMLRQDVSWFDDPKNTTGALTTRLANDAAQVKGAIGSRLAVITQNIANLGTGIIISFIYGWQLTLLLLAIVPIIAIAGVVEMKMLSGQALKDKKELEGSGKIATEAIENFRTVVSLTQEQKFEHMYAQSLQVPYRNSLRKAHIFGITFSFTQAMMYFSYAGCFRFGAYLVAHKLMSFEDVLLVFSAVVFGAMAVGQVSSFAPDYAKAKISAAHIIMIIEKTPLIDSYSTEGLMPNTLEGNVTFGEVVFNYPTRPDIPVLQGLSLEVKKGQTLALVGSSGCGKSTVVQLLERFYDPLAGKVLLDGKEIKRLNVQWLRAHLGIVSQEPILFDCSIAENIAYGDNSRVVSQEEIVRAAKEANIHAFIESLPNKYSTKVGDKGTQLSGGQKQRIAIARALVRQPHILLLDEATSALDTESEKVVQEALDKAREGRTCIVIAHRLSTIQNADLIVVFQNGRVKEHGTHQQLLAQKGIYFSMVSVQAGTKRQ
Sequence of L-lactate dehydrogenase (Plasmodium falciparum (isolate CDC / Honduras)) (Q27743 whole entry, looked up): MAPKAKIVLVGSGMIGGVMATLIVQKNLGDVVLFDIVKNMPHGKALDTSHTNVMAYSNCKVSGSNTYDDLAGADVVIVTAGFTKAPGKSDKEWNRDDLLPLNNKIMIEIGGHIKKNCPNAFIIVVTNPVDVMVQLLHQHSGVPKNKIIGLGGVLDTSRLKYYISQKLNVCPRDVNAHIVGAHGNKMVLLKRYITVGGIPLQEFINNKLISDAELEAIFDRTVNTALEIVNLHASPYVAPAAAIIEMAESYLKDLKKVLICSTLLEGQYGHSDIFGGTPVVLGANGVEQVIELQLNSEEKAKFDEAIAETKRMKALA

Take `CN[C@@H]1[C@H](O[C@H]2[C@H](O[C@@H]3[C@@H](O)[C@H](O)[C@@H](N=C(N)N)[C@H](O)[C@H]3N=C(N)N)O[C@@H](C)[C@]2(O)C=O)O[C@@H](CO)[C@H](O)[C@H]1O`: in [1], the fluorescence slope change is 2.1% (inactive).
Regarding `Cc1c(-c2cnccn2)ssc1=S`, the inhibition (in general, the relative decrease from the control value, in per cent) is -13% (inactive) in assay [2] (at 0.5 µM); -1.23% in assay [2] (setting [14]); -23% in [2] (setting [15]); -15.7% (inactive) in assay [3] (at 0.5 µM); -24.2% in [3] (setting [16]); 3.36% in assay [3] (setting [17]). In addition, the inhibition in assay [4] (at 0.5 µM) was -15.7% (inactive); in assay [4] (setting [18]), -6.9%; in assay [4] (setting [19]), -12.4%; in [5] (setting [20]), -4.42%; in [5] (at 0.5 µM) it was -14.9% (inactive); in assay [5] (setting [21]), -10.4%. Moreover, the figures for the inhibition in [6] (at 0.5 µM), in [6] (setting [22]) and in assay [6] (setting [23]) were 0.12% (inactive), -4.93% and -9.68%, respectively.
Regarding `CC[C@@]1(O)C(=O)OCc2c1cc1n(c2=O)Cc2cc3cc(O)ccc3nc2-1`, the fold fluorescence in assay [7] is 7.95 [at 137.2 µM] (inactive). The inhibition in assay [2] (at 0.5 µM) was 99.4% (active) and 99.3% (active); in [2] (setting [14]), 99.4%; in assay [2] (setting [15]), 99.4% and 99.2%; in [3] (at 0.5 µM) it was 90.1% (active) and 89.5% (active); in assay [3] (setting [16]), 17.9% and 40%; in assay [3] (setting [17]) it was 28.7% and 40.8%. Besides, the inhibition in [4] (at 0.5 µM) is 21.3% (inactive) and 29.5% (inactive); in assay [4] (setting [18]), 63.4% and 65.4%; in assay [4] (setting [19]), 76.4% and 77.8%; in [5] (setting [20]) it was 96.9% and 98%; in assay [5] (at 0.5 µM), 97.1% (active) and 97.8% (active); in assay [5] (setting [21]), 99.8% and 104%. The inhibition in assay [6] (at 0.5 µM) was 84.1% (active) and 83.3% (active); in [6] (setting [22]), 91.6% and 86.1%; in assay [6] (setting [23]), 76% and 80.4%.
With `OC(c1cc(C(F)(F)F)nc2c(C(F)(F)F)cccc12)C1CCCCN1` (stereo not drawn), the fluorescence slope change in [1] is 96.4% (active). Also, the values for the growth inhibition in [8] and in [11] were 99% (active) and 96% (active), respectively. The inhibition in assay [9] was -3% (inactive); in assay [10] it was -6% (inactive).
In the case of `CCC(NC(C)C)C(O)c1ccc(O)c(O)c1` (stereo not drawn), in assay [1], the fluorescence slope change was 50.8% (active).
Consider `CCCCC[C@H](CC(=O)NO)C(=O)N[C@H](C(=O)N1CCC[C@H]1CO)C(C)C`, for which the normalised LDH release in [12] was determined as 1.19.
Take `CO[C@@]12[C@@H]3NC3CN1C1=C(C(=O)C(N)=C(C)C1=O)[C@@H]2COC(N)=O` (stereo partly drawn): in assay [12], the normalised LDH release was determined as 0.873. In [7], the fold fluorescence is 4.49 [at 149.6 µM] (inactive).
`C[C@@H]1CC2C3CCC4=CC(=O)C=C[C@]4(C)[C@@]3(F)[C@@H](O)C[C@]2(C)[C@@]1(O)C(=O)CO` (stereo partly drawn): in [7], the fold fluorescence is 10.5 [at 127.4 µM] (inactive).
Consider `COc1cccc2c1C(=O)c1c(O)c3c(c(O)c1C2=O)C[C@@](O)(C(=O)CO)C[C@@H]3OC1C[C@H](N)[C@H](O)[C@H](C)O1` (stereo partly drawn), for which the fold fluorescence in assay [7] is 5.77 [at 92 µM] (inactive).
In the case of `O=C(O)c1ccccc1Nc1ccccc1`, the fold fluorescence in assay [7] was 3.75 [at 234.5 µM] (inactive).
Regarding `c1ccc(C2CN3CCSC3=N2)cc1` (stereo not drawn), the fluorescence slope change in assay [1] is 29.7% (inactive).
As to `COC1CC2CCC(C)C(O)(O2)C(=O)C(=O)N2CCCCC2C(=O)OC(C(C)CC2CCC(O)C(OC)C2)CC(=O)C(C)/C=C(\C)C(O)C(OC)C(=O)C(C)CC(C)/C=C/C=C/C=C/1C` (stereo not drawn), in [7], the fold fluorescence was 6.13 [at 54.7 µM] (inactive).
Take `O=C(Nc1ccccc1)c1ccccc1O`: the inhibition in assay [2] (at 0.5 µM) was -0.28% (inactive); in assay [2] (setting [14]), 1.59%; in assay [2] (setting [15]), -2.6%; in assay [3] (at 0.5 µM), 10.7% (inactive); in [3] (setting [16]), 0.707%; in assay [3] (setting [17]), -5.75%. The inhibition in assay [4] (at 0.5 µM) is 6.25% (inactive); in [4] (setting [18]), 7.79%; in assay [4] (setting [19]) it was 26.7%; in assay [5] (setting [20]) it was 20.8%; in assay [5] (at 0.5 µM) it was 4.85% (inactive); in assay [5] (setting [21]), 20.1%. Moreover, the inhibition in assay [6] (at 0.5 µM) was 6.87% (inactive); in [6] (setting [22]), 7.24%; in [6] (setting [23]) it was 10.9%.
Consider `CCC[C@@H]1C[C@@H](C(=O)N[C@@H](C2O[C@H](SC)[C@H](O)[C@@H](O)[C@H]2O)[C@H](C)Cl)N(C)C1` (stereo partly drawn), for which the fluorescence slope change in assay [1] was 138% (active).
For `O=C(O)Cc1cc(I)c(Oc2ccc(O)c(I)c2)c(I)c1`, the fluorescence slope change in assay [1] is 75.2% (active).
With `CO/N=C(/C(=O)N[C@@H]1C(=O)N2C(C(=O)O)=C(COC(C)=O)CS[C@H]12)c1csc(N)n1`, the normalised LDH release in assay [12] is 0.958.
With `COc1ccc(C[C@H](N)C(=O)N[C@@H]2[C@@H](CO)OC(n3cnc4c(N(C)C)ncnc43)[C@@H]2O)cc1` (stereo partly drawn), in assay [12], the normalised LDH release is 1.
On to `C#C[C@]1(O)CCC2C3CCc4cc(O)ccc4C3CC[C@@]21C` (stereo partly drawn), for which, in assay [13], the EC50 (as a rule, the concentration that produces a half-maximal response) is 129 µM and the inhibition is 58.5% (active).
`CC1(C)O[C@@H]2CC3C4C[C@H](F)C5=CC(=O)C=CC5(C)C4C(O)CC3(C)[C@]2(C(=O)CO)O1` (stereo partly drawn) had a normalised LDH release in assay [12] of 0.689.
